Bioassay records as filed in PubChem.
Tb PYK inh – inhibitors of Trypanosoma brucei pyruvate kinase; Q57TT1; actives 0.12% (n = 410,000); Potency, µM (highest dose often 76.8 µM), without a hit: at the top dose activity, negative = inhibition, actives largely listed as inhibitors; AID 624173; TbPYK enzyme, Kinase-Glo Plus ATP luminescence, 45 min; also: potency is read from the fitted curve at half-maximal effect; % is scaled to controls: 0 for no effect and ±100 for the full control effect; nearly all actives have a fitted effect of over 50% in size
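Assay buffer: 50 mM TEA pH 7.2, 100 mM KCl, 10 mM MgCl2, 0.05% BSA, 0.01% Tween-20. Pyruvate kinase from T. brucei plus substrate met compound, then ADP (130 uM final). Luminescence was read post 45 min RT.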
LmPK inh – LmPK (Leishmania mexicana) enzyme inhibition; Q27686; purified LmPK, Kinase-Glo ATP luminescence, 1 h; Potency, µM (titrated, usually from 57.5 µM), for the others: at the top dose activity change, negative = inhibition, hits mostly inhibitors; actives 0.37% (n = 290,000); AID 1721; also: potency is read from the fitted curve at half-maximal effect; % is scaled to controls: 0 for no effect and ±100 for the full control effect
Target sequence (Q27686 whole entry, looked up): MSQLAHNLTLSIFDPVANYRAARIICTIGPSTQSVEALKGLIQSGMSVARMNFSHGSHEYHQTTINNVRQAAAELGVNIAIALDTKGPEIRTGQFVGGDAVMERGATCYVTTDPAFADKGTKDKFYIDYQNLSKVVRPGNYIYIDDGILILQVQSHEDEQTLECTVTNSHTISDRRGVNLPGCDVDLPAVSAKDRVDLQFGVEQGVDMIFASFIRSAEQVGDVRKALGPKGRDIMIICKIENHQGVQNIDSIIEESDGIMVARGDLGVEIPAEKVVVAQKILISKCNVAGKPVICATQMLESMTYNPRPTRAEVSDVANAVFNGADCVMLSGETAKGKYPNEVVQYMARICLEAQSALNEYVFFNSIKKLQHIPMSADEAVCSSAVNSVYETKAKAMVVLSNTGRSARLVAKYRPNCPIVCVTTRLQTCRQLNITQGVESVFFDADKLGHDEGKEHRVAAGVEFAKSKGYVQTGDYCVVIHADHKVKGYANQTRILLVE
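qHTS format; LmPK 0.1 nM; substrates PEP 0.5 mM and ADP 0.1 mM. One-hour room-temperature incubation, then coupled luciferase luminescence; 0.5 nM enzyme wells mark activation.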
AMA1-RON2 inh – disrupts binding of P. falciparum AMA1 to RON2 | AlphaScreen AMA1-biotinylated RON2 peptide binding | Potency, µM (top dose mostly 58.2 µM), for the others: at the highest dose activity change, negative = inhibition, actives largely listed as inhibitors | actives 0.2% (n = 360,000) | AID 720542;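 also: potency is read from the fitted curve at half-maximal effect; 0% = vehicle wells and -100% = peptide control; nearly all actives have a fitted effect of over 45% in size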
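AMA1 (3D7) with his tag at 25 nM final met compounds first, then biotinylated RON2 peptide at 25 nM; detection used donor plus acceptor beads, 10 µg/mL apiece, read by AlphaScreen after 30 min at room temperature.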
RE007 growth inh – less growth of the S. pombe RE007 Vpr strain | actives 0.21% (n = 360,000) | Potency, µM (titrated, usually from 92.2 µM), without a hit: at the highest dose activity change, negative = less growth, most hits filed as inhibitors | S. pombe RE007 Vpr strain, BacTiter-Glo ATP luminescence, 24 h; active = well fitted falling curve with a large enough effect; inconclusive = small, poorly fitted or top-dose-only effect; inactive = no such curve, though single readings can be large or run the other way; also: potency is read from the fitted curve at half-maximal effect; % is scaled to controls: 0 for no effect and ±100 for the full control effect; nearly all actives have a fitted effect of over 50% in size
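Fission yeast RE007 carrying one integrated HIV-1 vpr copy, seeded at OD 0.01 in PMG+AL medium with 23 nL pinned compound. Grown 24 h at 30 degrees; viability read by BacTiter-Glo luminescence after 5 min.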
SARS PLpro yeast-1 – inhibitors of SARS-CoV papain-like protease in yeast. S. cerevisiae expressing SARS-CoV PLpro, growth rescue. Potency, µM (highest dose often 32.9 µM), for inactives: top-dose activity, positive = growth rescue, hits mostly activators. actives 0.19% (n = 330,000); calls by dose curve; also: potency is read from the fitted curve at half-maximal effect; 0% is about no effect; nearly all actives have a fitted effect of over 55% in size
SARS PLpro yeast-2 – Inhibits SARS-CoV PLP in yeast, hit validation | calls only | shares compounds with SARS PLpro yeast-1 | actives 19% (n = 1,000) | yeast expressing SARS-CoV PLpro, growth phenotype rescue | AID 652038; call rule not given here
Starred values were filed as active, the others as inactive; i = inactive; ? = inconclusive; . = not tested or not shown; + = active, no number; [ ] = remark or other dose. Sampled rows, rich in hits. Any-hit rate of the full collection: about 0.81%. Unless noted, calls follow the shape of the dose curve; as a rule, active = well fitted curve in the direction sought with a large enough effect; inconclusive = small, poorly fitted or top-dose-only effect, or another doubt; inactive = no such curve, though single readings can be large; an effect the other way counts as inactive or inconclusive.

SMILES	Tb PYK inh	LmPK inh	AMA1-RON2 inh	RE007 growth inh	SARS PLpro yeast-1	SARS PLpro yeast-2
CC(/C=C/c1ccccc1)=N\NC(=S)NC(C)C	-6%	4%	44%	4%	-2%	.
COC(=O)Cc1c[nH]c2cccc(OCC(O)CN(Cc3ccccc3)C(C)C)c12 (configuration not stated)	2%	2%	-7%	13%	?	i
O=C(CN1C(=O)C2C3C=CC(C3)C2C1=O)NCc1ccccc1 (configuration not stated)	-4%	-3%	0%	0%	?	i
CO/N=C(\C(=O)N[C@@H]1C(=O)N2C(C(=O)[O-])=C(C[N+]3(C)CCCC3)CS[C@@H]12)c1csc(N)n1	-1%	.	.	.	.	.
O=C(Nc1cccn(Cc2ccc(F)cc2)c1=O)NC1CCCCC1	-2%	1%	-8%	0%	-1%	.
CN(CC(=O)Nn1cnnc1)S(=O)(=O)c1ccc(Br)cc1	4%	0%	-5%	-4%	3.5µM*	i
COc1ccc(C2=CC(c3ccccc3Cl)n3nc(-c4ccc(C)cc4)nc3N2)cc1 (configuration not stated)	-1%	.	.	.	.	.
COc1ccc(CNC(=O)c2cn(Cc3ccccc3F)c(=O)s2)cc1	-1%	.	-2%	3%[18.4 µM]	.	.
Cc1ccc(S(=O)(=O)c2nc(NCCN(C)C)sc2Cl)cc1	-3%	10%	22%	12%	?	i
N#Cc1nc(-c2ccc(F)cc2)oc1N1CCCCC1	3%	0%	-24%	-9%	-4%	.
c1ccc2c(c1)CC1(CCCCC1)n1nnnc1-2	4%	6%	?	3%	14µM*	i
CC(=O)Nc1cccc(NS(=O)(=O)c2ccc3c(c2)CCC(=O)N3)c1	-5%	.	-1%	6%	.	.
Cc1cc(C)c2nc(NNC(=O)c3ccc(S(=O)(=O)N4CCc5ccccc5C4)cc3)sc2c1	-27%	2%	41%	10%	5.6µM*	?
NNC(=O)/C(=N/Nc1ccccc1)S(=O)(=O)c1ccc(Cl)cc1	-6%	5%	39%[2.32 µM]	10%	?	i
C#C[C@]1(OC(=O)CCCCCC)CC[C@H]2C3CCC4=CC(=O)CC[C@@H]4[C@H]3CC[C@@]21C (some centres not stated)	1%	.	.	.	.	.
O=C(Nc1cccc(-c2nn[nH]n2)c1)c1csc2c1CCCC2	3%	5%	-7%	-3%	?	i
C=CCc1cc(OC)ccc1OCCN(C)Cc1ccccc1	-12%	1%	?	2%	?	i
CCCCNC(=O)C1CCN(S(=O)(=O)c2c(C)noc2/C=C\c2ccc(OC)cc2)CC1	-6%	2%	24%	10%	?	+
CC1(c2ccc(OC(F)F)cc2)NC(=O)N(CC(=O)N2CCN(C(=O)c3ccco3)CC2)C1=O (configuration not stated)	5%	.	-9%	-9%	-8%	.
CC(C)CNC(=S)NC(=O)c1ccccc1Cl	-3%	-4%	12%	-19%	?	i
COc1ccc(C(=O)N/N=C/c2c[nH]c3ccccc23)cc1	-8%	2%	5%	-17%	2%	.
COc1ccc(CCNC(=O)C(=O)NCC2OCCN2S(=O)(=O)c2ccccc2)cc1OC (configuration not stated)	3%	-7%	-1%	1%	11µM*	i
O=C(Nc1ccccn1)c1ccc([N+](=O)[O-])o1	-5%	-15%	-28%	?	10µM*	i
Cc1ccc(NC(=S)NNC(=O)C2CC2c2ccc(C)cc2)cc1 (configuration not stated)	-11%	-1%	62%	12%	?	.
Cc1ccc(OCC(=O)N/N=C\c2c(C)[nH]n(-c3ccccc3)c2=O)c([N+](=O)[O-])c1	2%	0%	36%	-13%	5.6µM*	+
SMILES	Tb PYK inh	LmPK inh	AMA1-RON2 inh	RE007 growth inh	SARS PLpro yeast-1	SARS PLpro yeast-2
Cn1c(O)c(/C=N/NC(=O)c2ccncc2)c(=O)n(C)c1=S	0%	4%	0%	-1%	-2%	.
CC(=O)c1ccc(N(C)C)cc1	-5%	-2%	-1%	-11%	2.8µM*	i
COc1cccc(COC(=O)c2ccc(-c3nnn(Cc4cccc(OC)c4)n3)cc2)c1	-1%	.	.	.	.	.
CNC(=O)NC1CCCc2ccccc21 (configuration not stated)	1%	-2%	?	9%	?	i
CCN(CC)c1ccc(/C=N/Nc2nc(C)cc(=O)[nH]2)c(O)c1	2%	-3%	16%	-8%	4.5µM*	i
CC[n+]1c(/C=C(/C)SC)sc2ccccc21	-7%	-3%	-9%	-24%	3.5µM*	i
O=C(NC1CCC(O)CC1)c1ccc(Br)o1 (configuration not stated)	3%	.	-20%	5%	4.5µM*	i
Nc1nc(SCC(=O)OCc2ccccc2)[nH]c(=O)c1NC(=O)c1ccco1	6%	1%	12%	-8%	?	i
COc1ccccc1N1CCN(C2CCCN(C(=O)CN3CCCC3=O)C2)CC1 (configuration not stated)	-2%	1%	-5%	0%	0%	.
CC1(C)N=C(N)N=C(N)N1c1ccc(Cl)cc1	1%	.	.	.	.	.
Cc1c(O)ccc(/C=N/Nc2ncccc2[N+](=O)[O-])c1O	-13%	-5%	59%	?	-5%	.
O=C(Cn1cnc2c(nnn2Cc2ccccc2F)c1=O)NCC1CCCO1 (configuration not stated)	6%	5%	8%	-2%	?	i
COc1ccc(N2C(=O)CC(N(CCc3ccc(OC)c(OC)c3)C(=S)Nc3ccccc3)C2=O)cc1 (configuration not stated)	-10%	2%	2%	24%	-11%	.
Cc1ccccc1OCc1n[nH]c(=S)n1Cc1ccccc1	?	-21%	58%	13%	?	?
COc1cc([N+](=O)[O-])cc(/C=N/NC(=O)c2ccc(NC(=O)c3ccc(C)cc3)cc2)c1O	0%	3%	17%	-13%	0%	.
COc1ccc(OC(=O)c2ccncc2)cc1	-17%	-6%	6%	-10%	?	i
COc1ccc2nc(SCC(=O)N3CC(=O)Nc4ccccc43)c(C#N)cc2c1	-3%	-4%	-3%	5%	?	i
Cc1cccc(N2C(=O)CC(Sc3nc(C)cc(C)n3)C2=O)c1 (configuration not stated)	-7%	-2%	-17%	-7%	-10%	.
CCOc1ccccc1CNc1ncnc2c1nc1n2CCCC1	-7%	.	.	.	.	.
COc1ccc(C(=O)N/N=C/c2sc3ccccc3c2O)cc1	2%	-4%	16%	?	2.8µM*	i
COc1ccc(C2NC(=S)N3C(c4ccc(OC)c(OC)c4)NC(=S)N23)cc1OC (configuration not stated)	-5%	.	.	.	.	.
Nc1nonc1C(=Nc1ccccc1)NO	-2%	-1%	4%	2%	?	i
O=C(Nc1ccccc1)N1CCCC(c2nc(-c3cccs3)no2)C1 (configuration not stated)	-14%	-1%	-5%	10%	16µM*	i
